# Legend:
# Conditions in all cases: concentration: 1 μM, replicates: in singlicate; n = 1
# [1] = test system: RPS6KA4(Kin.Dom.1-N-terminal)
# [2] = test system: RPS6KA4(Kin.Dom.2-C-terminal)
# [3] = test system: RPS6KA5(Kin.Dom.1-N-terminal)
# [4] = test system: RPS6KA5(Kin.Dom.2-C-terminal)
# [5] = test system: T1, RSK1(Kin.Dom.1-N-terminal)
# T1 construct: gene RPS6KA1
# [6] = test system: T2, RSK1(Kin.Dom.2-C-terminal)
# T2 construct: gene RPS6KA1
# [7] = test system: T3, RSK2(Kin.Dom.1-N-terminal)
# T3 construct: gene RPS6KA3
# [8] = test system: T4, RSK2(Kin.Dom.2-C-terminal)
# T4 construct: gene RPS6KA3
# [9] = test system: T5, RSK3(Kin.Dom.1-N-terminal)
# T5 construct: gene RPS6KA2
# [10] = test system: T6, RSK3(Kin.Dom.2-C-terminal)
# T6 construct: gene RPS6KA2
# [11] = test system: T7, RSK4(Kin.Dom.1-N-terminal)
# T7 construct: gene RPS6KA6
# [12] = test system: T8, RSK4(Kin.Dom.2-C-terminal)
# T8 construct: gene RPS6KA6
# [13] = test system: S6K1
# [14] = test system: SBK1
# [15] = test system: SGK2
# [16] = test system: SGK3
# [17] = test system: SGK
# [18] = test system: SIK2
# [19] = test system: SIK
# [20] = test system: SLK
# 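Further: KINOMEscan kinase panel screen.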
Compound,%Inh [1],%Inh [2],%Inh [3],%Inh [4],%Inh [5],%Inh [6],%Inh [7],%Inh [8],%Inh [9],%Inh [10],%Inh [11],%Inh [12],%Inh [13],%Inh [14],%Inh [15],%Inh [16],%Inh [17],%Inh [18],%Inh [19],%Inh [20]
Cc1ccc(NC(=O)c2cccc(N3CCCCC3)c2)cc1-c1ccc(C(=O)NCC2CC2)cc1 [GSK1917008],28%,0%,33%,8%,18%,1%,15%,21%,12%,5%,0%,37%,8%,10%,11%,7%,0%,93.3%,8%,10%
Cn1cc(-c2ccc3c(c2)CCN3C(=O)Cc2cc(F)cc(F)c2F)c2c(N)ncnc21 [GSK2634140],19%,0%,20%,0%,21%,0%,12%,0%,12%,0%,0%,0%,17%,16%,4%,0%,0%,0%,8%,60%
CSc1ccc(NC2=C(c3ccc(Cl)cc3)C(=O)NC2=O)cc1 [SB-317658],28%,0%,2%,30%,6%,0%,11%,0%,0%,0%,5%,0%,0%,29%,0%,0%,0%,9%,25%,8%
Cc1ccc(O)cc1Nc1ccnc2ccc(C(C)(C)C)cc12 [GW856805],4%,9%,2%,8%,30%,0%,39%,32%,16%,0%,31%,1%,13%,53%,13%,1%,25%,0%,42%,12%
COc1cc(Nc2nccc(N3CCC(NC(=O)Nc4ccc5c(c4)OCO5)C3)n2)cc(OC)c1OC (stereo not shown) [GSK1379766],0%,0%,1%,18%,22%,2%,5%,0%,10%,5%,0%,14%,17%,10%,0%,11%,0%,0%,8%,36%
O=C(Nc1n[nH]c2nc(-c3ccccc3)ccc12)C1CC1 [SB-708999],5%,0%,13%,4%,0%,0%,0%,32%,4%,0%,30%,1%,17%,9%,15%,47%,23%,0%,28%,12%
COc1cccc2c(-c3ccncc3)c(-c3ccc(F)cc3)nn12 [GW468513],4%,0%,23%,0%,0%,48%,0%,20%,3%,0%,23%,86%,3%,0%,0%,9%,0%,0%,0%,23%
O=C(O)C(F)(F)F.O=c1[nH]ccc2nc(N[C@@H]3CCNC3)nc(Nc3ccc4c(c3)S(=O)(=O)CC4)c12 [GSK2181306],91.8%,100%,62%,95.4%,97.8%,78%,97.6%,31%,91.3%,87%,97.8%,59%,92.7%,90.1%,91.7%,98.6%,97.2%,73%,18%,99.7%
CC(C)NCC(Cc1ccccc1)NC(=O)c1cc(Br)c(-c2ccnc3[nH]ccc23)s1.Cl.Cl (stereo not shown) [GSK1383281],76%,0%,48%,22%,50%,0%,25%,0%,16%,6%,5%,20%,56%,45%,0%,66%,59%,0%,4%,0%
CN(c1ccc(F)c(NC(=O)c2cccc(OC(C)(C)C#N)c2Cl)c1)c1ccc2nc(NC(=O)C3CC3)sc2n1,0%,0%,11%,6%,0%,1%,0%,59%,0%,0%,4%,0%,1%,18%,0%,2%,0%,39%,97%,14%
Cl.Cl.NC(CNC(=O)c1cc(Br)c(-c2ccnc3[nH]ccc23)s1)c1ccccc1 (stereo not shown) [GSK1322949],37%,62%,37%,33%,10%,26%,37%,22%,14%,14%,0%,16%,39%,51%,16%,66%,46%,6%,4%,20%
Cn1cc(-c2cnc(N)c3c(-c4ccc5c(c4)CCN5C(=O)Cc4ccccc4)csc23)cn1 [GSK2593074],1%,38%,0%,2%,9%,42%,0%,9%,0%,7%,0%,18%,16%,0%,6%,0%,21%,9%,42%,69%
COc1ccc(C)c(Nc2ccnc(Nc3ccc(-c4cnc[nH]4)cc3)n2)c1.Cl [GW784041],26%,5%,8%,10%,0%,1%,0%,3%,1%,6%,0%,0%,0%,0%,0%,12%,0%,71%,28%,70%
CN(C)c1ncnc2nc[nH]c12 [SKF-31736],1%,0%,0%,11%,0%,0%,39%,0%,0%,0%,28%,8%,29%,0%,23%,0%,14%,0%,0%,0%
Cl.N#CCc1ccc(Nc2nccc(Nc3ccc(Oc4ccccc4)cc3)n2)cc1 [GW639905],0%,0%,0%,0%,1%,0%,0%,16%,4%,0%,0%,0%,0%,13%,0%,90.1%,0%,0%,0%,0%
COc1cccc(CC(=O)N2CCc3cc(-c4cn(C)c5ncnc(N)c45)ccc32)c1 [GSK2608899],28%,0%,1%,11%,21%,27%,16%,17%,22%,20%,0%,29%,13%,20%,2%,2%,0%,0%,17%,65%
COc1cc(Nc2nccc(N3CCC(NS(=O)(=O)c4ccc(NC(C)=O)cc4)CC3)n2)cc(OC)c1OC [GSK1379825],0%,0%,27%,0%,0%,0%,5%,24%,11%,2%,0%,3%,0%,14%,15%,0%,9%,61%,0%,48%
Cc1cc(-c2ccnc(Nc3cccc(C#N)c3)n2)cc(C)c1O [GSK1440913],0%,0%,0%,0%,12%,17%,5%,0%,26%,21%,0%,0%,0%,28%,29%,6%,55%,15%,0%,21%
CC(=O)Nc1cn2nc(Oc3cccc(NC(=O)c4cccc(C(F)(F)F)c4)c3)ccc2n1,47%,0%,0%,6%,0%,0%,0%,30%,0%,5%,0%,9%,0%,0%,1%,0%,0%,18%,32%,21%
CN(C)CCOc1ccc(-c2cc(-c3ccc(Cl)c(O)c3)c(-c3ccncc3)[nH]2)cc1.Cl.Cl [SB-684387],0%,23%,0%,33%,10%,23%,3%,8%,4%,0%,0%,25%,6%,12%,10%,20%,24%,27%,4%,98%

# From article PMC5540273 (PLoS ONE, 2017)
